Calls of active or inactive are those of the source.
How the values were obtained:
[1] = test system: Human papillomavirus type 1a protein E7 (residues 44-93); assay: small molecules binding HPV E7 44-93 – biochemical, small-molecule microarray, residues 44-93, 635 nm fluorescence, primary screen (AID 1108); conditions: fluorescence 635 nm, higher = more signal;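 also: E7 fragment applied at 1 µg/mL in TBST for 1 h at 4 C; score combines spot fluorescence with its signal to noise ratio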
[2] = hepatitis C replication reporter changes, two-sided – Huh7 cells, luciferase reporter, HCV replication inhibitor project, primary screen (AID 1109); conditions: Huh7 HCV replicon luciferase reporter, 48 h; higher = more signal;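 also: huh7 hepatoma cells harbouring a luciferase neomycin HCV replicon reporter; luciferase luminescence as measure of HCV replicon replication; test concentration not given here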
[3] = target: Left-right determination factor 2 (Homo sapiens) (UniProt O00292); assay: small molecules binding LEFTY2 protein – biochemical, small-molecule microarray, 635 nm fluorescence scan, primary screen (AID 1110); conditions: higher = more signal
[4] = target: Calmodulin-1 (Homo sapiens) (UniProt P0DP23); assay: small molecules binding calmodulin-1 with EGTA – biochemical, small-molecule microarray, Cy5-labelled CALM1, profiling panel (AID 1111); conditions: Cy5-CALM1 binding fluorescence, higher = more signal;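 also: labelled calmodulin applied in Tris saline Tween buffer holding calcium plus EGTA and DTT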
[5] = target: Calmodulin-1 (Homo sapiens) (UniProt P0DP23); assay: small molecules binding Ca-loaded calmodulin-1 – biochemical, small-molecule microarray, Cy5-labelled CALM1, plus calcium, artefact control for SMM control-protein annotation, profiling panel (AID 1112); conditions: Cy5-CALM1 binding fluorescence, higher = more signal;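 also: score merges spot fluorescence with signal to noise from triplicate slides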
[6] = probe aWnt5a binding to arrayed compounds – biochemical, biotinylated probe, 635/667 nm fluorescence, primary screen (AID 1113); conditions: small-molecule microarray, higher = more signal;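 also: score merges 667 nm fluorescence intensity with signal-to-noise per printed feature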
[7] = probe aShh binding to arrayed compounds – biochemical, biotinylated probe, 635/667 nm fluorescence, primary screen (AID 1114); conditions: small-molecule microarray, higher = more signal;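 also: probe is biotin-labelled aShh protein from a stem cell growth factor screen; measures binding of labelled protein to compounds printed on the slide; score merges feature fluorescence at 667 nm with signal-to-noise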
[8] = probe aNog binding to arrayed compounds – biochemical, biotinylated probe, 635/667 nm fluorescence, primary screen (AID 1115); conditions: small-molecule microarray, higher = more signal;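 also: probe is biotinylated aNog protein used at 0.15 µg/mL for 1 h at 4 C; z-score combines 667 nm fluorescence of each spot with its signal to noise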
[9] = target: Torsin-1A-interacting protein 1 (Homo sapiens) (UniProt Q5JTV8); assay: compound microarray binding of lysate hLAP1 – cell lysate, small-molecule microarray, COS7 lysate, 635/667 nm fluorescence, primary screen (AID 1116); conditions: 635 nm fluorescence, higher = more signal
[10] = target: Alpha-bungarotoxin (Bungarus multicinctus) (UniProt P60615); assay: compounds binding labelled alpha-BTX control protein – biochemical, small-molecule microarray, Alexa647 label, 635/667 nm fluorescence, artefact control for SMM control protein annotation, profiling panel (AID 1117); conditions: alpha-BTX-A647 binding fluorescence, higher = more signal
[11] = target: Albumin (Bos taurus) (UniProt P02769); assay: compounds binding labelled BSA control protein – biochemical, small-molecule microarray, Alexa647 label, 635/667 nm fluorescence, artefact control for SMM control protein annotation, profiling panel (AID 1118); conditions: BSA-A647 binding, fluorescence 635 nm, higher = more signal;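 also: score merges 667 nm emission intensity and signal-to-noise per printed compound spot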
[12] = probe aXIP binding to arrayed compounds – biochemical, NeuroSMM set, 635/667 nm fluorescence, primary screen (AID 1119); conditions: small-molecule microarray, higher = more signal, called active from +8 up or from −8 down;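 also: probe is the protein aXip251-270 applied at 1 µg/mL to compound-printed slides; binding of probe to printed compounds measured as 667 nm fluorescence plus signal to noise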
[13] = probe aNOTCH3 binding on compound microarray – biochemical, small-molecule microarray, 635/667 nm fluorescence, primary screen (AID 1120); conditions: higher = more signal;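 also: probe is a biotin-tagged antibody raised against NOTCH3 rather than NOTCH3 protein; score merges spot fluorescence near 667 nm with spot signal to noise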
[14] = probe aNOTCH2 binding on compound microarray – biochemical, small-molecule microarray, 635/667 nm fluorescence, primary screen (AID 1121); conditions: higher = more signal;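 also: score merges feature fluorescence read at 667 nm with its signal to noise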
[15] = target: Carbonic anhydrase 2 (Homo sapiens) (UniProt P00918); assay: compounds binding carbonic anhydrase 2 – biochemical, small-molecule microarray, Alexa647-labelled CAII, profiling panel (AID 1122); conditions: CAII-A647 binding fluorescence, higher = more signal
[16] = COS7 lysate on small-molecule microarray, probe aHis, 635 nm (AID 1123); conditions: COS7 cell lysate, fluorescence, higher = more signal;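 also: z-score combines 667nm fluorescence intensity with signal-to-noise per printed compound spot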
[17] = probe aLAP1 signal on lysate-treated microarray – cell lysate, small-molecule microarray, COS7 lysate, primary screen (AID 1124); conditions: probe aLAP1, fluorescence, higher = more signal;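 also: lysate comes from COS7 cells expressing LAP1 and is applied at 0.3 µg/mL; score merges spot fluorescence near 667 nm with signal-to-noise over triplicate slides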
[18] = test system: Sam68 (KHDRBS1); assay: compounds binding KHDRBS1 protein – biochemical, small-molecule microarray, 635 nm fluorescence, primary screen (AID 1125); conditions: higher = more signal;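 also: score merges 667 nm channel intensity with signal to noise over triplicate slides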
[19] = test system: Chordin-like protein 2 (CHRDL2); assay: compounds binding chordin-like 2 – biochemical, small-molecule microarray, 635 nm fluorescence, primary screen (AID 1126); conditions: fluorescence 635 nm, higher = more signal;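 also: printed compound slides probed with Chrdl2 protein at 4 µg/mL for 1 h at 4 C; score merges 667 nm emission intensity with signal to noise over three replicate slides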
[20] = target: Concanavalin-A (Canavalia ensiformis) (UniProt P02866); assay: compounds binding concanavalin A lectin – biochemical, small-molecule microarray, Alexa647 label, 635 nm, artefact control for SMM control protein annotation, primary screen (AID 1127); conditions: ConA-A647 binding fluorescence, higher = more signal;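 also: z combines 667 nm emission intensity with signal-to-noise across three replicate slides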
Sequence of Concanavalin-A (Canavalia ensiformis) (P02866 whole entry, looked up): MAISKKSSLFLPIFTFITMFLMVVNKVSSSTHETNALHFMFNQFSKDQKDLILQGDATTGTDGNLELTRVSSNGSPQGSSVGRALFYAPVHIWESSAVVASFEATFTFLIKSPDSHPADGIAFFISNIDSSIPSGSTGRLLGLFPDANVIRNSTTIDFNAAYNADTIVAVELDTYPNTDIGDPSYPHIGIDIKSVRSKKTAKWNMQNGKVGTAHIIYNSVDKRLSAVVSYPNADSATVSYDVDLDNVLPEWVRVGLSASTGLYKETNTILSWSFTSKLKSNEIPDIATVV

Sequence of Left-right determination factor 2 (Homo sapiens) (O00292 whole entry, looked up): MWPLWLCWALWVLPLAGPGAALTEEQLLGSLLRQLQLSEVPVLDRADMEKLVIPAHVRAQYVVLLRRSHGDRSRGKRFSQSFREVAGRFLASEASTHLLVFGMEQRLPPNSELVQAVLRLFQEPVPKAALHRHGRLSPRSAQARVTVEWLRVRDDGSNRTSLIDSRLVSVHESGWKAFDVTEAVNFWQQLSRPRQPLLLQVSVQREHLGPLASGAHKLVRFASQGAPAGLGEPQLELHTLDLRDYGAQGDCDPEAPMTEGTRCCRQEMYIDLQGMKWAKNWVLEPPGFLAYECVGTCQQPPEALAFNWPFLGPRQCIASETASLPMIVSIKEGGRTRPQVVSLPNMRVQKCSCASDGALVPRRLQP
Sequence of Albumin (Bos taurus) (P02769 whole entry, looked up): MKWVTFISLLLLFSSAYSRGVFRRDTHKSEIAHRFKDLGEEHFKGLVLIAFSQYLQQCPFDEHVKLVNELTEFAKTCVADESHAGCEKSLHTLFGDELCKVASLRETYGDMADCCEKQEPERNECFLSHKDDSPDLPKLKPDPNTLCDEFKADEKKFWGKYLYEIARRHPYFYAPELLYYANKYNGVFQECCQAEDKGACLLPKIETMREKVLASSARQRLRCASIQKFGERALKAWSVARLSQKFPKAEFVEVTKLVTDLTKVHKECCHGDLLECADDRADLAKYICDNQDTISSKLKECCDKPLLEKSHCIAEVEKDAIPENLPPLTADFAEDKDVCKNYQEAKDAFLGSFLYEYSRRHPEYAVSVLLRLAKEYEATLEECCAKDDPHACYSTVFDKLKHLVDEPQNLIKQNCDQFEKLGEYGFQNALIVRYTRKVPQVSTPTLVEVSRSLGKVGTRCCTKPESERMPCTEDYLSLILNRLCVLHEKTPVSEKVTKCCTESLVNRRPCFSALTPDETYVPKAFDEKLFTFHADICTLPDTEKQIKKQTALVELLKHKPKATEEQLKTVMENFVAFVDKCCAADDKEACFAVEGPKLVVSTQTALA
Sequence of Alpha-bungarotoxin (Bungarus multicinctus) (P60615 whole entry, looked up): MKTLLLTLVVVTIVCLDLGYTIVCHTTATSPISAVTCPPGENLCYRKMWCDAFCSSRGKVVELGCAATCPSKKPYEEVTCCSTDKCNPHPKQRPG
Sequence of Torsin-1A-interacting protein 1 (Homo sapiens) (Q5JTV8 whole entry, looked up): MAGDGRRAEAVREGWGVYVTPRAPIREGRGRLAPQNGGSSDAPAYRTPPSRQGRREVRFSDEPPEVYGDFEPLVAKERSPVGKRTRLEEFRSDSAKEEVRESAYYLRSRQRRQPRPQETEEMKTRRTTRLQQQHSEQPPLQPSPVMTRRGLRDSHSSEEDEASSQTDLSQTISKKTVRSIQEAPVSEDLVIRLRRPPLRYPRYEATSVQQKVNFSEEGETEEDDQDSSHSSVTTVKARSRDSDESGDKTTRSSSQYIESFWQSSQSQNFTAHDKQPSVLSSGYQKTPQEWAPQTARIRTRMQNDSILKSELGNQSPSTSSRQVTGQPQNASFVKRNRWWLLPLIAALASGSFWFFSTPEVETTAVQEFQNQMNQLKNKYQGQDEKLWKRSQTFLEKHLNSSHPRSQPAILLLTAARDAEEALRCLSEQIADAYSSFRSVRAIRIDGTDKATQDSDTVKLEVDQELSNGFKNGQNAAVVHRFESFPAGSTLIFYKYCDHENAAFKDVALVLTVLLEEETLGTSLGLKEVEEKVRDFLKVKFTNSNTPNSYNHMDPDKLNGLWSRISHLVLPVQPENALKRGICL

| Compound | composite z-score [1] | z-score [2] | composite z-score [3] | composite z-score [4] | composite z-score [5] | composite z-score [6] | composite z-score [7] | composite z-score [8] | composite z-score [9] | composite z-score [10] | composite z-score [11] | composite Z-score [12] | composite z-score [13] | composite z-score [14] | composite z-score [15] | composite z-score [16] | composite z-score [17] | composite z-score [18] | composite z-score [19] | composite z-score [20] |
| --- | --- | --- | --- | --- | --- | --- | --- | --- | --- | --- | --- | --- | --- | --- | --- | --- | --- | --- | --- | --- |
| O=C1C[C@H](c2ccccc2)[C@H](c2ccc(Br)cc2)O1 | 0.12 | 0.588 | 0.603 | -0.649 | -0.447 | -0.129 | -0.138 | -0.35 | -0.264 | 0.239 | 0.275 | 0.372 (inactive) | -0.182 | -0.117 | -0.202 | -0.652 | -1.07 | -0.179 | 0.143 | -0.394 |
| CC(C)=CCCC(C)=CCON=C1C[C@@H](O)[C@@H](O)[C@@H]2[C@@H]3C(=O)N(c4cccc(Oc5ccccc5)c4)C(=O)[C@@H]3CC[C@H]12 | 1.32 | 0.237 | 0.323 | 0.322 | 0.321 | -0.148 | 0.0483 | -0.0129 | 0.173 | -0.0168 | 0.631 | 1.38 (inactive) | -0.0288 | -0.155 | 0.376 | 1.23 | 0.163 | 1.02 | 0.492 | 0.609 |
| CC(=O)OC[C@H]1O[C@H](CC=NOC[C@@H](O)COCc2ccco2)C=C[C@@H]1OC(C)=O | -0.646 | 0.586 | 0.898 | -1.18 | -2.22 | -0.102 | -0.356 | -0.498 | 1.58 | -0.663 | 0.037 | 0.328 (inactive) | 0.282 | -0.0022 | -0.287 | -0.37 | -0.14 | 0.586 | 1.46 | -0.389 |
| CC(C)(C)N1C(=O)[C@H]2[C@H]3[C@H](O)[C@H](O)CC(=NOC[C@@H](O)COCc4ccco4)[C@@H]3CC[C@H]2C1=O | -0.266 | -0.287 | 0.0349 | -0.235 | 0.314 | -0.0685 | -0.16 | -0.0733 | 1.45 | 1.65 | 0.617 | 0.103 (inactive) | -0.0311 | -0.0984 | -0.129 | 0.0171 | 0.227 | -0.254 | 0.107 | 0.506 |
| CCN1C(=O)[C@H]2[C@H]3[C@H](O)[C@H](O)CC(=NOCC(C)C)[C@H]3CC[C@H]2C1=O | -0.0775 | 0.295 | 0.535 | -0.185 | -0.987 | -0.0542 | -0.138 | -0.238 | 0.152 | -0.14 | -0.369 | -0.14 (inactive) | 0.108 | -0.204 | -0.15 | -0.302 | 0.0041 | 0.0597 | 0.843 | -0.238 |
| CC(=O)OC[C@H]1O[C@H](CC=NO[C@H](C)c2cn([C@@H]3COC[C@H]3O)nn2)C=C[C@@H]1OC(C)=O | -0.535 | -0.774 | 0.0524 | -0.616 | -0.934 | -0.0685 | -0.206 | -0.17 | 0.637 | 0.799 | 0.834 | 0.195 (inactive) | -0.182 | -0.153 | -0.0556 | -0.426 | -0.16 | -0.378 | 0.85 | -0.152 |
| CCN1C(=O)[C@H]2[C@H]3[C@H](O)[C@H](O)CC(=NOCC=C(C)CCC=C(C)C)[C@@H]3CC[C@H]2C1=O | 0.57 | -0.44 | 1.29 | -1.09 | -0.347 | -0.087 | -0.282 | -0.158 | 0.0411 | 0.791 | 0.44 | -0.496 (inactive) | 0.144 | -0.118 | 0.0577 | 0.162 | 0.39 | 1.25 | 1.39 | 0.13 |
| C[C@@H](c1ccccc1)N1C(=O)[C@H]2[C@H]3[C@H](O)[C@H](O)CC(=NNC(=O)OCc4ccccc4)[C@@H]3CC[C@H]2C1=O | -0.347 | -1.01 | 1.17 | -1.16 | -1.94 | -0.158 | 0.0062 | -0.545 | -0.043 | -0.716 | 0.517 | 0.581 (inactive) | -0.0647 | -0.148 | -0.191 | -0.231 | -0.723 | 0.723 | 1.45 | -0.569 |
| COC(=O)[C@H](C)NC(=O)CCC1CC(OC(=O)NCCc2ccc(F)cc2)CC2(CCCC(COC(=O)NCCOc3ccccc3)O2)O1 (stereo not given in full) | 1.36 | -0.213 | 0.781 | 1.55 | 0.236 | 0.055 | 0.123 | -0.109 | 0.928 | 0.837 | 0.752 | 0.59 (inactive) | -0.029 | -0.0921 | 0.282 | 1.21 | -0.0401 | 1.31 | 1.03 | 1.02 |
| CCOC(=O)[C@H](CC(C)C)NC(=O)CCC1CC(OC(=O)NCCc2ccc(F)cc2)CC2(CCCC(COC(=O)NCCOC)O2)O1 (stereo not given in full) | 1.34 | -0.694 | 1.12 | 0.217 | -0.119 | -0.176 | -0.0769 | -0.438 | 0.461 | 0.411 | 0.502 | 0.795 (inactive) | -0.0573 | -0.171 | 0.0663 | 0.5 | 0.417 | 1.29 | 0.515 | 0.646 |
| CCN1C(=O)[C@H]2[C@@H]3C(=CC[C@H]2C1=O)C(=O)[C@H]1O[C@H]1[C@H]3O | 0.53 | -5.32 | 0.705 | -0.575 | -1.4 | 0.0559 | -0.138 | -0.144 | 0.282 | 0.0607 | -0.458 | -0.192 (inactive) | -0.0258 | -0.0531 | -0.156 | 0.141 | 0.426 | 0.657 | 1.21 | 0.725 |
| COc1ccc(COC(=O)NN=C2C[C@@H](O)[C@@H](O)[C@@H]3[C@@H]4C(=O)N(C5CCCCC5)C(=O)[C@@H]4CC[C@@H]23)cc1 | 0.14 | -1.76 | 0.0141 | -0.53 | -0.811 | -0.0529 | -0.0769 | -0.261 | -0.011 | 0.229 | 0.157 | -0.218 (inactive) | 0.289 | -0.0256 | -0.143 | 0.0678 | -0.253 | -0.0188 | -0.108 | -0.35 |

— PubChem BioAssay
